Screening data (PubChem BioAssay)
Compounds with a hit are over-represented: about 3.2% of the library has one in this group of screens.
FAS-TE inh: FAS thioesterase (human) inhibition; P49327; recombinant FAS-TE, OMFH fluorogenic substrate, fluorescence endpoint; inhibition, % at 15 µM; actives 0.67% (n = 360,000);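 active = compounds whose normalised, plate-corrected inhibition of enzyme fluorescence in the single-dose primary screen is 50% or more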;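 note: 0% = DMSO with enzyme and 100% = substrate without enzyme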
CRFBP-R2 agonist: agonists of human CRF-binding protein/CRF-R2 receptor complex | activation, % at 13.2 µM | actives 0.46% (n = 350,000) | AID 588473 | HEK293 CRF-R2/CRF-BP, calcium dye fluorescence (FLIPR); percent of saturating CRF peptide response;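 active = activation of at least 50%, plus an integration ratio under a set limit after plate pattern correction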;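 note: plate controls were neutral control wells without compound for no effect and CRF at EC100 for full effect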
CRFBP-R2 block: blocks CRF-induced signaling of the CRF-BP/CRF-R2 complex. HEK293 CRF-R2/CRF-BP, CRF-induced calcium fluorescence. inhibition, % at 11.8 µM. actives 0.59% (n = 350,000). AID 588475;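 active = inhibition of the ligand-induced calcium signal above about 50% at the single tested concentration, limit read from the data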
Cardio protect: myocardial damage modulation in H9c2 cells. protection from H2O2 cell death, % at 20 µM. AID 588492. H9c2 cardiomyocytes, H2O2 injury protection, ATPLite, 2 h. actives 0.63% (n = 360,000);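 active = compounds giving at least 50% protection of heart cells from peroxide-induced death in the single-dose screen, raw or plate-pattern-corrected value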;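 note: 0% = DMSO wells with peroxide and 100% = DMSO wells without peroxide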
aDG glyco act: alpha-DG glycosylation activation | Pro5-aDG cells, alpha-DG glycosylation AlphaScreen (IIH6); 0% Pro5, 100% B10-LARGE cell signal | activation, % at 10 µM | actives 0.22% (n = 360,000);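 active = activation of at least 8% versus controls, or a plate z-score of at least 8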;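 note: Pro5 are CHO cells carrying HIG-tagged alpha-DG that lacks glycosylation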
PfG6PD inh: PfG6PD (Plasmodium falciparum) enzyme inhibition; PfGluPho enzyme, NADPH resazurin-diaphorase fluorescence; inhibition, % at 20 µM; actives 0.78% (n = 350,000);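 active = inhibition reaching at least a set limit at 20 µM in the primary screen, cut at about 59% in these data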;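 note: 0% = DMSO wells with substrate and 100% = DMSO wells lacking glucose-6-phosphate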
FAS-TE conf: FAS thioesterase (human) inhibition, confirmation | shares compounds with FAS-TE inh | recombinant FAS-TE, OMFH fluorogenic substrate, fluorescence | inhibition, % at 15 µM | actives 45% (n = 2,300);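 active = compounds inhibiting the enzyme by at least 50% at 15 µM in any one of the replicates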;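 note: 0% = enzyme with DMSO only and 100% = wells lacking enzyme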
An asterisk follows results filed as active; nt = no result shown.

SMILES | FAS-TE inh | CRFBP-R2 agonist | CRFBP-R2 block | Cardio protect | aDG glyco act | PfG6PD inh | FAS-TE conf
Cc1ccc(NS(=O)(=O)c2ccc3c(c2)NC(=O)CCS3)c(C)c1 | 1.3 | 1.0 | 3.4 | -3.2 | 0.5 | 9.1 | nt
CCNC(=O)c1c(NC(=O)c2cc(-c3cc(C)ccc3O)n[nH]2)sc2c1CCCC2 | 6.0 | 0.3 | 13.2 | 10.0 | -0.5 | 24.8 | nt
CC(=O)c1c(C)oc2ccc(N(C(=O)C3CCCCC3)S(=O)(=O)c3cc([N+](=O)[O-])ccc3C)cc12 | 80.0* | 0.2 | 16.9 | -0.1 | 1.0 | 14.6 | 9.7
CC(=O)O[C@@H]1C[C@H]2C(C)(C)C(=O)C=C[C@]2(C)[C@H]2CC[C@@]3(C)[C@H](c4ccoc4)OC(=O)[C@H]4O[C@]43[C@@]21C | 50.8* | 41.2 | -9.4 | 7.1 | -0.3 | 14.6 | 28.9
CCN(Cc1cc(=O)[nH]c2ccccc12)C(=O)c1ccc(C)cc1 | -6.6 | 1.3 | -12.1 | 0.1 | 0.4 | -10.1 | nt
CN1C[C@H](C(=O)NC2(C)OC3(O)[C@@H]4CCCN4C(=O)[C@H](Cc4ccccc4)N3C2=O)CC2c3cccc4[nH]cc(c34)C[C@H]21 (stereo partly specified) | 58.8* | 18.9 | -19.7 | 35.4 | 0.0 | 4.1 | 73.0*
O=C(NCCN1CCCC(O)C1)c1cc(COc2cccc(C(F)(F)F)c2)on1 (stereo unspecified) | -6.1 | -2.0 | -8.2 | 4.4 | 0.3 | -5.2 | nt
CCN1/C(=C/C=C/c2sc3ccccc3[n+]2CC)Sc2ccccc21 | -16.9 | -0.3 | 2.0 | -44.2 | 1.0 | -33.9 | nt
O=S(=O)(c1ccc(SCc2ccc(Cl)cc2)nc1)N1CCCC1 | 54.1* | 3.4 | 10.8 | -10.0 | 0.2 | 13.8 | 38.3
Cc1ccc(S(=O)(=O)Cn2nnnc2C(C(C)C)N2CCN(c3nc4ccccc4s3)CC2)cc1 (stereo unspecified) | 59.6* | 7.0 | 15.0 | 5.4 | 1.6 | 8.5 | 41.5
CCNc1nc(NCC)n2c(SCC(=O)Nc3ccccc3[N+](=O)[O-])nnc2n1 | -4.3 | -0.6 | -4.3 | -4.7 | -0.1 | -14.9 | nt
O=C(CCNC(=O)c1ccc([N+](=O)[O-])cc1)NCc1ccccc1 | 59.5* | -0.8 | 1.2 | 0.6 | 0.2 | 5.2 | 71.9*
CCOC1=C2[C@H](c3ccccc3F)N(S(=O)(=O)c3ccc(C)cc3)C[C@H]2n2c(=O)n(-c3ccccc3)c(=O)n2C1 | 75.0* | nt | nt | 1.8 | -0.5 | nt | 8.1
COc1ccc([C@@H]2CC(=O)[C@@H]3CN(S(=O)(=O)c4ccc(C)cc4)[C@H](c4ccccc4)C[C@@H]3N2S(=O)(=O)c2ccccc2)cc1 | 76.6* | nt | nt | 4.5 | 0.0 | nt | 9.6
Cc1ccc(NC(=O)/C(=C\c2ccccc2)NC(=O)/C=C/c2ccccc2)cc1 | 72.7* | -2.5 | 12.0 | 0.1 | -0.1 | -27.4 | 2.0
CC(OC(=O)Cc1coc2ccc3ccccc3c12)C(=O)NC(N)=O (stereo unspecified) | 0.8 | 0.2 | 6.1 | 3.6 | -0.1 | 8.9 | nt
O=C(c1ccco1)N1CCN(C2CN(Cc3cn(Cc4ccccc4C(F)(F)F)nn3)S(=O)(=O)C2)CC1 (stereo unspecified) | -9.8 | nt | nt | 6.8 | -0.2 | nt | nt
CCN(CC)P(=O)(Nc1ccccc1Br)c1ccc(N(C)C)cc1NC(=O)c1ccco1 (stereo unspecified) | 23.2 | 0.2 | 10.1 | 3.8 | 0.1 | 0.9 | nt
CC(=O)O[C@H]1C(=O)[C@@]2(C)C([C@H](OC(=O)c3ccccc3)[C@]3(O)C[C@H](OC(=O)[C@H](O)[C@@H](NC(=O)c4ccccc4)c4ccccc4)C(C)=C1C3(C)C)[C@]1(OC(C)=O)CO[C@@H]1C[C@H]2O (stereo partly specified) | 52.5* | 4.2 | -13.3 | 2.6 | -0.1 | 17.9 | 19.2
CC(/C=C1\SC(=S)N(c2ccc(C(=O)O)cc2)C1=O)=C\c1ccccc1 | 90.3* | -1.1 | 5.6 | 4.5 | -0.1 | -16.9 | 14.3
Cc1ccc(S(=O)(=O)Nc2ccc3cn[nH]c3c2)c(C)c1 | 0.1 | 0.4 | -8.8 | -14.7 | 0.1 | 36.6 | nt
O=c1ccc2c([nH]1)CCCCCCCCCC2 | 9.8 | -2.9 | -7.4 | -2.9 | 0.3 | -15.7 | nt
CCOC(=O)[C@H]1[C@H]2COc3ccc(Br)cc3[C@@H]2N2C(=O)c3ccc(Cl)cc3NC(=O)[C@@]12C | 78.4* | 4.5 | -5.4 | 18.8 | 0.0 | -15.8 | 28.5
N#Cc1c(C(F)(F)F)cc(-c2cccs2)nc1SC(C(=O)O)c1ccccc1 (stereo unspecified) | 75.1* | 2.2 | 5.2 | 1.0 | 0.1 | -13.1 | 81.6*
O=S(=O)(c1ccc(N2CCC(c3ccc(Cl)cc3)=N2)cc1)N(CCO)CCO | 88.9* | 0.8 | 13.7 | 9.4 | 1.0 | 29.3 | 92.7*
SMILES | FAS-TE inh | CRFBP-R2 agonist | CRFBP-R2 block | Cardio protect | aDG glyco act | PfG6PD inh | FAS-TE conf
Cc1ccc(-c2nc(Nc3ccc(N4CCOCC4)cc3)c3ccccc3n2)cc1 | 23.4 | -0.6 | -14.7 | 29.8 | -0.2 | 42.1 | nt
COc1ccc(S(=O)(=O)N2CCOCC2)cc1NC(=O)c1ccc(S(=O)(=O)N(C)c2ccccc2OC)cc1 | 60.9* | 3.8 | -0.3 | 2.1 | 0.1 | 6.1 | 5.4
O=C(N/N=C/c1cc([N+](=O)[O-])cc([N+](=O)[O-])c1O)C(O)(c1ccccc1)c1ccccc1 | 51.5* | -1.0 | 6.2 | -2.2 | -0.3 | -35.7 | 61.0*
Cc1cc(C)c(C#N)c(N2CCN(Cc3ccc4c(c3)OCO4)CC2)n1 | 60.6* | -1.3 | 7.7 | 5.6 | -0.1 | -12.7 | 26.0
O=C(Sc1nnc(-c2ccccc2)o1)N1c2ccccc2Sc2ccccc21 | 59.7* | 0.4 | -29.4 | -9.4 | -0.3 | 27.3 | 28.4*
O=C1OCCN1C(=O)[C@H]1[C@H](c2ccc([N+](=O)[O-])cc2)C(c2ccc(F)cc2)=NN1c1ccc(Br)cc1 | 95.1* | 1.7 | -7.6 | 51.5* | -0.1 | -1.1 | 13.7
CCOC(=O)[C@@H]1[C@H]2COc3ccc(Br)cc3[C@H]2N2C(=O)N(c3ccc(C)cc3)C(=O)[C@]12C | 60.0* | -0.7 | -1.4 | 0.3 | -0.1 | 11.4 | 26.2
Cc1c(C(=O)NNC(=S)Nc2ccc(S(N)(=O)=O)cc2)oc2ccccc12 | -1.1 | 0.1 | 5.8 | 5.5 | 0.1 | 6.9 | nt
O=C(N/C(=C\c1ccco1)C(=O)N1CCOCC1)c1ccc([N+](=O)[O-])cc1 | 17.2 | -0.4 | 1.3 | 1.4 | 0.0 | -2.3 | nt
CCOC1=C2[C@H](c3ccccc3Cl)N(S(=O)(=O)c3ccc(C)cc3)C[C@H]2C(C#N)(C#N)C(C#N)(C#N)C1 | 76.3* | nt | nt | 8.5 | 0.3 | nt | 14.2
Cc1cnc(NC(=O)c2sc3ccccc3c2Cl)s1 | 0.3 | 2.5 | -73.1 | -10.2 | -0.1 | 57.2 | nt
COC(=O)c1ccccc1NC(=S)N(Cc1ccc2c(c1)OCO2)Cc1cc2ccc(C)cc2[nH]c1=O | 79.4* | 6.9 | -10.1 | -7.8 | 0.0 | -10.6 | 29.3
